PubChem BioAssay (Tox21)
Inconclusive results are not listed. Calls of active or inactive are those of the source. Unless noted, calls follow the shape of the dose curve; as a rule, active = well fitted curve in the direction sought with a large enough effect in the repeat runs; inconclusive = weak or mixed curves; inactive = no such curve, though single readings can be large; an effect the other way counts as inactive or inconclusive.

Legend:
[1] = qHTS assay for small molecule agonists of the p53 signaling pathway (AID 651631; calls by dose curve; also: nearly all actives have a fitted effect of over 15% in size)
Method in brief: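 Read-out is beta-lactamase FRET fluorescence measured 2 h after substrate addition at room temperature, in HCT-116 cells with a p53 response element-driven reporter exposed to compounds for 16 h at 37 °C.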

[2] = qHTS assay for small molecules that induce genotoxicity in human embryonic kidney cells expressing luciferase-tagged ATAD5 (AID 651632); also: nearly all actives have a fitted effect of over 15% in size
Method in brief: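 Quantitative HTS in HEK293T expressing luciferase-tagged ATAD5, whose levels rise upon DNA damage. Exposure ran 16 hr at 37C and 5% CO2, with luminescence read 30 min after Amplite addition at room temperature.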

[3] = qHTS assay for small molecule agonists of the p53 signaling pathway - cell viability (AID 651633; calls by dose curve;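 also: p53RE-bla HCT reporter cells with a stable beta-lactamase p53 reporter; series mostly up to about 83 µM; nearly all actives have a fitted effect of over 30% in size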)
Method in brief: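 p53RE-bla cells were treated with compound for 16 hours at 37 C. Cytotoxicity was then measured as CellTiter-Glo luminescence after 30 min at room temperature.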

[4] = qHTS assay for small molecules that induce genotoxicity in human embryonic kidney cells expressing luciferase-tagged ATAD5 - cell viability (AID 651634; calls by dose curve; also: nearly all actives have a fitted effect of over 25% in size)
Method in brief: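 After 15.5 hr incubation with compound at 37C, 5% CO2, HEK293T ATAD5-luciferase cells received CellTiter-Fluor reagent; fluorescence intensity was quantified following 30 min at 37C.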

[5] = qHTS assay for small molecule disruptors of the mitochondrial membrane potential - cell viability (AID 720634; calls by dose curve;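 also: human HepG2 liver cancer cells; series mostly up to about 83 µM; nearly all actives have a fitted effect of over 20% in size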)
Method in brief: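 ATP-based luminescent viability readout (CellTiter-Glo, 30 min, room temperature) in HepG2 cells multiplexed with the m-MPI membrane potential dye; compound exposure lasted 1 hr at 37 C.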

[6] = qHTS assay to test for compound auto fluorescence at 590 nm (red) in HepG2 cells (AID 720674)
Method in brief: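 Seeding: 2,000 HepG2 cells/well, MEM/10% FBS, overnight 37 C. Dosing: compound vs DMSO. Incubation: 1 hr, 37 C, 5% CO2. Read: fluorescence 540 ex/590 em, Rose Bengal sodium as red reference.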

[7] = qHTS assay to test for compound auto fluorescence at 535 nm (green) in HepG2 cells (AID 720675)
[8] = qHTS assay to test for compound auto fluorescence at 460 nm (blue) in HEK293 cells (AID 720678)
Method in brief: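 Cells were seeded and left to adhere for 4-5 hr at 37C. Compounds were then pin-transferred. After an overnight incubation at 37C under 5% CO2, intrinsic fluorescence at 405/460 nm was measured and referenced to triamterene.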

[9] = qHTS assay to test for compound auto fluorescence at 590 nm (red) in HEK293 cells (AID 720679)
Method in brief: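 Each well held 2,000 HEK293 cells in medium containing 10% dialyzed FBS. Following 4-5 hr attachment at 37C, 23 nL test compound or DMSO was added; plates sat overnight, and red fluorescence (540/590nm) was recorded.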

[10] = qHTS assay to test for compound auto fluorescence at 460 nm (blue) in HEK293 cell free culture (AID 720681)
Method in brief: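 Compounds were added to cell-free DMEM with 10% FBS and fluorescence read directly. The blue channel used 405 nm excitation and 460 nm emission, with triamterene as the reference fluorophore.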

[11] = qHTS assay to test for compound auto fluorescence at 535 nm (green) in HEK293 cell free culture (AID 720682)
Method in brief: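 Fluorescein serves as the green reference fluorophore; each compound's intrinsic emission at 535 nm (excitation 485 nm) is reported as an equivalent amount of that dye, measured in serum-containing DMEM without cells.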

[12] = qHTS assay to test for compound auto fluorescence at 590 nm (red) in HEK293 cell free culture (AID 720683)
Method in brief: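 Cell-free wells of DMEM with 10% FBS received compound, and intrinsic fluorescence was read at excitation/emission 540/590 nm. Values expressed as equivalence to Rose Bengal sodium.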

[13] = qHTS assay to test for compound auto fluorescence at 590 nm (red) in HepG2 cell free culture (AID 720684)
Method in brief: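 Rose Bengal sodium served as the reference for red signal. Test compounds were dispensed into serum-containing MEM (10% FBS) without cells, and plates were read at 540/590 nm.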

[14] = qHTS assay to test for compound auto fluorescence at 460 nm (blue) in HepG2 cell free culture (AID 720685)
Method in brief: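 Cell-free plates of MEM plus 10% FBS received 23 nL compound or DMSO vehicle; blue-channel (405/460 nm) intensity scored against triamterene as reference fluorophore.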

[15] = qHTS assay to test for compound auto fluorescence at 535 nm (green) in HepG2 cell free culture (AID 720686)
[16] = qHTS assay to test for compound auto fluorescence at 460 nm (blue) in HepG2 cells (AID 720687)
Method in brief: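 HepG2 cells in MEM with 10% FBS, attached overnight at 37 C, were exposed to compound or DMSO for 1 hr at 37 C, 5% CO2. Blue fluorescence was read at 405/460 nm, with triamterene as reference fluorophore.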

[17] = biological target: Glucocorticoid receptor (Homo sapiens) (UniProt P04150); assay: qHTS assay to identify small molecule agonists of the glucocorticoid receptor (GR) signaling pathway (AID 720691; active = well fitted activation curve with a large enough effect in the signal ratio in the repeat runs, not every such curve was filed as active; the % refers to the signal ratio)
Sequence of Glucocorticoid receptor (Homo sapiens) (P04150 whole entry, looked up): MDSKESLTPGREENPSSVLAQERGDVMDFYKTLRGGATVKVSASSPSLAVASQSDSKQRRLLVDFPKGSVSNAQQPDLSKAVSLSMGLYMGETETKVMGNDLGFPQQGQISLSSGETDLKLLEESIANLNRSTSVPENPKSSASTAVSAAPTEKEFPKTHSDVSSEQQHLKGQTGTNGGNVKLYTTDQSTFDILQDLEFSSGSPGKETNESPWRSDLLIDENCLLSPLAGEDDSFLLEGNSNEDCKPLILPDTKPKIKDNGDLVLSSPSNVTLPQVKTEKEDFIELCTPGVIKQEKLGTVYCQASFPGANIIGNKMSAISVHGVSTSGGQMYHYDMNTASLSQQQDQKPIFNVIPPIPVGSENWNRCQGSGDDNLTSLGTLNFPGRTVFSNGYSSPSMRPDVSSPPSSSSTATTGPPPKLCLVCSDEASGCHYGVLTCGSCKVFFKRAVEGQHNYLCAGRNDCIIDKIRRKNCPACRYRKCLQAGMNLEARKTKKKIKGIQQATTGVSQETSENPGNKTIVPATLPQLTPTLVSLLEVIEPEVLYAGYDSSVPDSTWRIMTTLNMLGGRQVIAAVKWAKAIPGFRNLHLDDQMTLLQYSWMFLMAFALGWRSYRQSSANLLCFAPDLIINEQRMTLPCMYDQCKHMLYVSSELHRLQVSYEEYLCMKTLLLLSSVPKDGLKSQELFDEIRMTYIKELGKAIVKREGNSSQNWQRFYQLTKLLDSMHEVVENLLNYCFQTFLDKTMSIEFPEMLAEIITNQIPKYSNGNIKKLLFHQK
Method in brief: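 Cells: GR-bla HeLa, endogenous GR with stably integrated GRE-beta-lactamase reporter. Treatment 18 h, 37 C, compounds delivered in DMSO. Detection via LiveBLAzer B/G FRET substrate, 2 h RT, fluorescence intensity.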

[18] = biological target: Glucocorticoid receptor (Homo sapiens) (UniProt P04150); assay: qHTS assay to identify small molecule antagonists of the glucocorticoid receptor (GR) signaling pathway (AID 720692; active = well fitted inhibition curve with a large enough effect in the signal ratio in the repeat runs, not every such curve was filed as active; the % refers to the signal ratio)
Method in brief: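 Quantitative HTS in antagonist format: HeLa cells expressing endogenous GR and a stably integrated GRE-bla reporter, stimulated with 5 nM dexamethasone (final) alongside test compounds for 18 h.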

[19] = qHTS assay to identify small molecule antagonists of the glucocorticoid receptor (GR) signaling pathway - cell viability counter screen (AID 720693); also: nearly all actives have a fitted effect of over 55% in size
[20] = qHTS assay for identifying genotoxic compounds that show differential cytotoxicity against isogenic chicken DT40 cell lines with known DNA damage response pathways - wild type cell line (AID 743012); also: nearly all actives have a fitted effect of over 60% in size
Method in brief: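 Luminescent ATP viability signal (CellTiter-Glo, 30 min RT) recorded after wild type DT40 cells were incubated with compounds for 40 h at 37 C/5% CO2.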

[21] = qHTS assay for identifying genotoxic compounds that show differential cytotoxicity against isogenic chicken DT40 cell lines with known DNA damage response pathways - Rev3 mutant cell line (AID 743014); also: nearly all actives have a fitted effect of over 55% in size
[22] = qHTS assay for identifying genotoxic compounds that show differential cytotoxicity against isogenic chicken DT40 cell lines with known DNA damage response pathways - Rad54/Ku70 mutant cell line (AID 743015); also: nearly all actives have a fitted effect of over 60% in size
[23] = biological target: Androgen receptor (Homo sapiens) (UniProt P10275); assay: qHTS assay to identify small molecule antagonists of the androgen receptor (AR) signaling pathway (AID 743035; active = well fitted inhibition curve with a large enough effect in the signal ratio in the repeat runs, not every such curve was filed as active; the % refers to the signal ratio)
Sequence of Androgen receptor (Homo sapiens) (P10275 whole entry, looked up): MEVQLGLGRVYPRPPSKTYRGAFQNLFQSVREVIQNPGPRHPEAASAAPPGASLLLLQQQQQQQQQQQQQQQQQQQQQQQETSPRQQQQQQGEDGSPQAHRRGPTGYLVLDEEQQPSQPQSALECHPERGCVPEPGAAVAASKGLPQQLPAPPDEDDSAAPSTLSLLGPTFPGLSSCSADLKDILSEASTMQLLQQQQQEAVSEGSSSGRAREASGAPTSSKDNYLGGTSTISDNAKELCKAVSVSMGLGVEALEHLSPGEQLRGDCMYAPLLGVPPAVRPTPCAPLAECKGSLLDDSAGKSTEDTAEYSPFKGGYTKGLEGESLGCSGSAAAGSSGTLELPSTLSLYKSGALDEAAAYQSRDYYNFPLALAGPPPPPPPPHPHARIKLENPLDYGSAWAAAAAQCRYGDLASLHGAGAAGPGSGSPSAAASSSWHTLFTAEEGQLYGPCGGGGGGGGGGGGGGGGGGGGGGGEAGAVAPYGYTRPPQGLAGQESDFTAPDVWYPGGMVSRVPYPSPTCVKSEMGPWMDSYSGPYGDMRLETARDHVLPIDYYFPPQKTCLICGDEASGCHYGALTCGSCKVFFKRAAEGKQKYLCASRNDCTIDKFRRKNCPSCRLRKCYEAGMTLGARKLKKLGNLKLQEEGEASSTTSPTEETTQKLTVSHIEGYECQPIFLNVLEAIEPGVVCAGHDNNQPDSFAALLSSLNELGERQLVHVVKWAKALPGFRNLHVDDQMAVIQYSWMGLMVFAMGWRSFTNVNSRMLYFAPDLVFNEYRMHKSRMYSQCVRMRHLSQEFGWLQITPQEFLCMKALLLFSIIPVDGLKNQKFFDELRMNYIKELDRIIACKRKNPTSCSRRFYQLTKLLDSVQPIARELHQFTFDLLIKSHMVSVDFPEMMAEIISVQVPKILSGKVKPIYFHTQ
Method in brief: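 Quantitative HTS of the Tox21 10K library used HEK293 AR-UAS-bla cells stimulated with R1881 alongside compound for 16 h at 37C, followed by beta-lactamase FRET detection (LiveBLAzer B/G, 2 h, RT).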

[24] = biological target: Androgen receptor (Homo sapiens) (UniProt P10275); assay: qHTS assay to identify small molecule agonists of the androgen receptor (AR) signaling pathway (AID 743036; active = well fitted activation curve with a large enough effect in the signal ratio in the repeat runs, with a control signal flat, not every such curve was filed as active; the % refers to the signal ratio)
Method in brief: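 Fluorescence from a beta-lactamase FRET substrate served as read-out in AR-UAS-bla GripTite HEK293 cells. Cells were treated with DMSO-dissolved compounds for 16 h at 37C, then with LiveBLAzer B/G substrate for 2 h at room temperature.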

Measured: Potency

CCCCCN(C)CCC(O)(P(=O)(O)O)P(=O)(O)O
inactive: all assays above
